Results taken from the supplement of paper PMC13380429.

Tested on: Vero E6 infected with SARS-CoV-2
Experiment: inhibition of SARS-CoV-2 cytopathic effect; higher = more antiviral protection, active = above 15
Conditions: 48 h

Measured: inhibition of SARS-CoV-2 cytopathic effect

CC(=O)Nc1cccc2c1c(Sc1ccc(Cl)cc1)c(C)n2CC(=O)O
inactive: 1 nM -2.31% | 8.33 nM -3.4% | 100 nM -2.21% | 833.33 nM -0.59% | 10000 nM -0.66%

C=C[C@]1(C)C[C@@H](OC(=O)CS[C@@H]2C[C@H]3CC[C@@H](C2)N3C)[C@]2(C)[C@H](C)CC[C@]3(CCC(=O)[C@H]32)[C@@H](C)[C@@H]1O [retapamulin]
inactive: 1 nM -0.46% | 8.33 nM 2.42% | 100 nM 1.21% | 833.33 nM 1.93% | 10000 nM -0.87%

c1cc(-c2cnn3cc(-c4ccc(N5CCNCC5)cc4)cnc23)c2cccnc2c1
inactive: 1 nM -0.58% | 8.33 nM -1.57% | 100 nM -4.29% | 833.33 nM -2.22% | 10000 nM 6.47%

CCc1cc2c(s1)-n1c(C)nnc1CN=C2c1ccccc1Cl [etizolam]
inactive: 1 nM 2.37% | 8.33 nM 2.54% | 100 nM -2.3% | 833.33 nM 3.16% | 10000 nM 2.75%

Fc1ccc(C(c2ccccc2)(c2ccccc2F)n2ccnc2)cc1 (stereo not given) [flutrimazole]
inactive: 1 nM -1.84% | 8.33 nM -3.27% | 100 nM -4.23% | 833.33 nM -1.83% | 10000 nM -1.07%

O=C1C[C@@H](c2ccc(O)cc2)Oc2cc(O)ccc21
inactive: 1 nM -0.59% | 8.33 nM 2.87% | 100 nM 2.13% | 833.33 nM 1.65% | 10000 nM 12%

C[C@@H]1O[C@@H](O[C@H]2[C@H](Oc3cc(O)c4c(c3)O[C@H](c3ccc(O)cc3)CC4=O)O[C@H](CO)[C@@H](O)[C@@H]2O)[C@H](O)[C@H](O)[C@H]1O [Naringin (Naringoside)]
inactive: 1 nM -3.68% | 8.33 nM -1.36% | 100 nM -3.02% | 833.33 nM -1.1% | 10000 nM 1.71%

COc1ccc(/C=C\c2cc(OC)c(OC)c(OC)c2)cc1O [combretastatin-A-4]
inactive: 1 nM 1.94% | 8.33 nM 1.57% | 100 nM -1.22% | 833.33 nM -2.08% | 10000 nM -0.45%

CC(C)(C#N)c1ccc(N2C(=O)OCc3cnc4ccc(-c5cnc6ccccc6c5)cc4c32)cc1
inactive: 1 nM 4.95% | 8.33 nM 2.48% | 100 nM 2.65% | 833.33 nM 2.93% | 10000 nM 4.4%

CC1CCN(CC[C@H]2CCCN2S(=O)(=O)c2cccc(O)c2)CC1
inactive: 1 nM 1.41% | 8.33 nM 2.24% | 100 nM 2.25% | 833.33 nM 2.79% | 10000 nM 0.64%

C[C@@H](N[C@H]1CCCC[C@@H]1NC(=O)c1ccc(Cl)cc1)c1cccc2ccccc12 [Calhex-231]
inactive: 1 nM -0.12% | 8.33 nM -0.88% | 100 nM 1.31% | 833.33 nM 5.65% | 10000 nM -1.86%

CCc1nn(CCO)c(CC)c1Oc1cc(C#N)cc(C#N)c1 [lersivirine]
inactive: 1 nM 2.25% | 8.33 nM 2.52% | 100 nM 2.57% | 833.33 nM 0.87% | 10000 nM 2.19%

CCCCCCCCCCCCCCCCCCCCCC(=O)O
inactive: 1 nM 2.81% | 8.33 nM 2.25% | 100 nM 1.57% | 833.33 nM 0.29% | 10000 nM 1.77%

CCOC(=O)[C@H](CCc1ccccc1)N[C@@H](C)C(=O)N1CCC[C@H]1C(=O)O [enalapril]
inactive: 1 nM -1.51% | 8.33 nM -1.35% | 100 nM -0.07% | 833.33 nM 2.42% | 10000 nM 0.52%

C[C@@]1(CO)[C@H](O)CC[C@@]2(C)[C@H]1CC[C@H]1C[C@@H]3C[C@@]12CC[C@]3(O)CO [aphidicolin]
inactive: 1 nM -5.87% | 8.33 nM -3.68% | 100 nM -2.81% | 833.33 nM -0.76% | 10000 nM -2.66%

O=C(O)CNC(=O)c1nc(Cl)c2ccccc2c1O
inactive: 1 nM 0.76% | 8.33 nM 0.65% | 100 nM 4.78% | 833.33 nM 2.19% | 10000 nM -0.7%

COc1cc2c(Oc3ccc4[nH]c(C)cc4c3F)ccnc2cc1OCC1(N)CC1 [anlotinib]
inactive: 1 nM 1.84% | 8.33 nM -1.41% | 100 nM 1.56% | 833.33 nM 1.39% | 10000 nM -7.82%

COc1ccc(C(=O)Nc2sc3c(c2C(N)=O)CCCC3)cc1OC
inactive: 1 nM -0.36% | 8.33 nM -0.47% | 100 nM -3.78% | 833.33 nM -0.85% | 10000 nM 0.05%
